In PubChem BioAssay (Tox21):
Several values for one entry are separate records, joined by “and”; a condition that tells them apart may be missing. Identical values can stand only once. Activity calls are given as the source filed them. Unless noted, calls come from the whole dose curve; as a rule, active = well fitted curve in the direction sought with a large enough effect in the repeat runs; inconclusive = weak or mixed curves; inactive = flat fitted curve, though single readings scatter.

Tested on: not listed separately
Test: qHTS assay to test for compound auto fluorescence at 460 nm (blue) in HepG2 cells (AID 720687)
Conditions: autofluorescence 405/460 nm, 1 h; series mostly up to 91.3 µM; fluorescence, % of fluorescent control: at the top concentration
Procedure, shortened: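 HepG2 cells in MEM with 10% FBS, attached overnight at 37 C, were exposed to compound or DMSO for 1 hr at 37 C, 5% CO2. Blue fluorescence was read at 405/460 nm, with triamterene as reference fluorophore.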
% is set by controls: 0 for no effect and ±100 for the full control effect.

| SMILES | fluorescence, % of fluorescent control | Potency |
| --- | --- | --- |
| CC(C)(C)CC(C)(C)c1ccc(Nc2ccc(C(C)(C)CC(C)(C)C)cc2)cc1 | 0.0384% [at 3.72 µM] (inactive) |  |
| CC(C)=CCC1=C(O)c2ccccc2C(=O)C1=O | -0.379% (inactive) |  |
| ClCCl | -0.221% (inactive) |  |
| CCCCNS(=O)(=O)c1ccc(C)cc1 | -0.085% (inactive) |  |
| CC(CO)Oc1ccccc1 (centres undefined) | -0.0989% [at 95.7 µM] (inactive) |  |
| C=C(CC)C(=O)c1ccc(OCC(=O)O)c(Cl)c1Cl |  | inactive |
| CCC(COC(=O)CCS)(COC(=O)CCS)COC(=O)CCS | 0.0991% (inactive) |  |
| O=C(O)c1cccc(C(F)(F)F)c1 | -0.429% (inactive) |  |
| O=C(O)CCN(C1(C(=O)NO)CCCC1)S(=O)(=O)c1ccc(Oc2ccc(F)cc2)cc1 | 0.005% (inactive) |  |
| Nc1ccc(C(=O)O)c(O)c1 | -0.0561% [at 46 µM] (inactive) |  |
| C[C@H]1NCc2cc(-c3ccc4c(=O)c(C(=O)O)cn(C5CC5)c4c3OC(F)F)ccc21 | 0.493% [at 46 µM] (inactive) |  |
| O=C(Oc1ccccc1)Oc1ccccc1 | 0.103% (inactive) |  |
| O=[N+]([O-])c1ccc(O)cc1C(F)(F)F | -0.622% (inactive) |  |
| COC(=O)Nc1nc2ccc(C(=O)c3ccccc3)cc2[nH]1 | 0.116% [at 18.6 µM] (inactive) |  |
| O=C(O)c1cc(=O)c2ccccc2o1 | -0.0153% [at 46 µM] (inactive) |  |
| CC1=Nc2ccccc2C1(C)C | 0.687% (inactive) |  |
| CCCCCCCC/C=C\CCCCCCCCN | -0.0129% [at 46 µM] (inactive) |  |
| CCCCC(CC)CN1CN(CC(CC)CCCC)CC(C)(N)C1 (centres undefined) | -0.0067% [at 18.6 µM] (inactive) |  |

Molecular target: Glucocorticoid receptor (Homo sapiens) (UniProt P04150)
Test: qHTS assay to identify small molecule agonists of the glucocorticoid receptor (GR) signaling pathway (AID 720691; active = well fitted activation curve with a large enough effect in the signal ratio in the repeat runs, not every such curve was filed as active; inconclusive = weak or mixed curves, or effect the other way; inactive = no such curve, though single readings can be large or run the other way; the % refers to the signal ratio; note: potency is the fitted concentration of half-maximal effect)
Conditions: GR-bla HeLa, beta-lactamase reporter ratio, 18 h; series mostly up to 62.4 µM; activation: at the top concentration
Procedure, shortened: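 Cells: GR-bla HeLa, endogenous GR with stably integrated GRE-beta-lactamase reporter. Treatment 18 h, 37 C, compounds delivered in DMSO. Detection via LiveBLAzer B/G FRET substrate, 2 h RT, fluorescence intensity.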

Glucocorticoid receptor (Homo sapiens), sequence (P04150 whole entry, looked up): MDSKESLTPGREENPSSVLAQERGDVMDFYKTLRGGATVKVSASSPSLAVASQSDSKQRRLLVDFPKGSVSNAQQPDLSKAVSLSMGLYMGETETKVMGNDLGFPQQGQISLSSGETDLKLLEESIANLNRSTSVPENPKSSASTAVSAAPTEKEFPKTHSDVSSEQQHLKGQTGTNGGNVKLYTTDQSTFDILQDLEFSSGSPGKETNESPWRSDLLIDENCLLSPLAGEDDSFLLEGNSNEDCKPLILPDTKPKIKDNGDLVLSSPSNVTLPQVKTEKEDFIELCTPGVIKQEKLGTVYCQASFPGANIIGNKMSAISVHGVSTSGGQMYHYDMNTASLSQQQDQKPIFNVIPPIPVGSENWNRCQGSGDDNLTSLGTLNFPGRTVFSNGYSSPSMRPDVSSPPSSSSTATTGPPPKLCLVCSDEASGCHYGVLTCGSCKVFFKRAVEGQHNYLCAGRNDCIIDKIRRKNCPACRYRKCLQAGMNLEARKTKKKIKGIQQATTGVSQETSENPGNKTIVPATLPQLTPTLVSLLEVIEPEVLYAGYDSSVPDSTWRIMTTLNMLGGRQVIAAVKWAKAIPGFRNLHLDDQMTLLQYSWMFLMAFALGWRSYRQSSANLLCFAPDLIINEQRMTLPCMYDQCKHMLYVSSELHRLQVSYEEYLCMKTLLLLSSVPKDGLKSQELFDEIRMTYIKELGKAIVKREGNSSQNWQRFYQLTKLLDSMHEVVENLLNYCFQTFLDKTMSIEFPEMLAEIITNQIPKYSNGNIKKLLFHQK

| SMILES | activation | Potency |
| --- | --- | --- |
| O=C(O)[C@H](O)[C@@H](O)[C@H](O[C@@H]1O[C@H](CO)[C@H](O)[C@H](O)[C@H]1O)[C@H](O)CO | -0.583% [at 29.2 µM] (inactive) |  |
| Cc1c2ccccc2c(C)c2c1ccc1ccccc12 |  | 3.85 µM (active) and 54.9 µM [inconclusive] (active) |
| NC[C@H]1O[C@H](O[C@H]2[C@H](O[C@@H]3O[C@H](CO)[C@@H](O)[C@H]3O)C(O)[C@H](N)C[C@@H]2N)[C@H](N)[C@@H](O)[C@@H]1O (some centres undefined) | -0.186% [at 29.2 µM] (inactive) |  |
| CC(C)CCCCCOC(=O)CCS | -1.99% (inactive) |  |
| COc1cc(/C=C/c2ccccc2)oc(=O)c1 | -1.13% [at 79.2 µM] (inactive) |  |
| CCO[Si](OCC)(OCC)OCC | 1.3% [at 79.2 µM] (inactive) |  |
| CCCCC(CC)COC(=O)CCCCC(=O)OCc1ccccc1 (centres undefined) | -1.87% (inactive) |  |
| NC(=S)NC(N)=S | -1.84% (inactive) |  |
| CC(=O)c1ccc(C(C)=O)cc1 | -0.376% [at 79.2 µM] (inactive) |  |
| C=CC(=O)Nc1cc2c(Nc3ccc(F)c(Cl)c3)ncnc2cc1OCCCN1CCOCC1 | 5.42% (inactive) |  |
| CCN(CC)c1ccc2c(-c3ccc(S(=O)(=O)O)cc3S(=O)(=O)[O-])c3ccc(=[N+](CC)CC)cc-3oc2c1 | 0.596% [at 79.2 µM] (inactive) |  |
| CC(C)(C)CC(C)(C)c1ccc(Nc2ccc(C(C)(C)CC(C)(C)C)cc2)cc1 | -1.13% [at 6.9 µM] (inactive) |  |
| CC(C)=CCC1=C(O)c2ccccc2C(=O)C1=O | -0.47% (inactive) |  |
| ClCCl | -6.89% (inactive) |  |
| CCCCNS(=O)(=O)c1ccc(C)cc1 | 4.31% (inactive) |  |
| CC(CO)Oc1ccccc1 (centres undefined) | 0.673% [at 79.2 µM] (inactive) |  |
| C=C(CC)C(=O)c1ccc(OCC(=O)O)c(Cl)c1Cl | 2.47% (inactive) |  |
| O=C(O)c1cccc(C(F)(F)F)c1 | -3.93% (inactive) |  |
| Nc1ccc(C(=O)O)c(O)c1 | 0.392% (inactive) |  |
| C[C@H]1NCc2cc(-c3ccc4c(=O)c(C(=O)O)cn(C5CC5)c4c3OC(F)F)ccc21 | -4.79% (inactive) |  |
| O=[N+]([O-])c1ccc(O)cc1C(F)(F)F | 2% (inactive) |  |
| COC(=O)Nc1nc2ccc(C(=O)c3ccccc3)cc2[nH]1 | 3.5% [at 29.2 µM] (inactive) |  |
| O=C(O)c1cc(=O)c2ccccc2o1 | -0.9% (inactive) |  |
| CC1=Nc2ccccc2C1(C)C | -2.64% (inactive) |  |

Molecular target: Glucocorticoid receptor (Homo sapiens) (UniProt P04150)
Test: qHTS assay to identify small molecule antagonists of the glucocorticoid receptor (GR) signaling pathway (AID 720692; active = well fitted inhibition curve with a large enough effect in the signal ratio in the repeat runs, not every such curve was filed as active; inconclusive = weak or mixed curves, or effect the other way; inactive = no such curve, though single readings can be large or run the other way; the % refers to the signal ratio; note: potency is the fitted concentration of half-maximal effect)
Conditions: GR-bla HeLa, beta-lactamase FRET ratio, dexamethasone-stimulated, 18 h; series mostly up to 58.5 µM; activity change, negative = inhibition: at the top concentration
Procedure, shortened: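 Quantitative HTS in antagonist format: HeLa cells expressing endogenous GR and a stably integrated GRE-bla reporter, stimulated with 5 nM dexamethasone (final) alongside test compounds for 18 h.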

| SMILES | activity change, negative = inhibition | Potency |
| --- | --- | --- |
| O=C(O)[C@H](O)[C@@H](O)[C@H](O[C@@H]1O[C@H](CO)[C@H](O)[C@H](O)[C@H]1O)[C@H](O)CO | -2.78% [at 27 µM] (inactive) |  |
| NC[C@H]1O[C@H](O[C@H]2[C@H](O[C@@H]3O[C@H](CO)[C@@H](O)[C@H]3O)C(O)[C@H](N)C[C@@H]2N)[C@H](N)[C@@H](O)[C@@H]1O (some centres undefined) | 9.29% [at 27 µM] (inactive) |  |
| CC(C)CCCCCOC(=O)CCS | -0.778% (inactive) |  |
| COc1cc(/C=C/c2ccccc2)oc(=O)c1 | 21.3% [at 78.9 µM] (inactive) |  |
| CCO[Si](OCC)(OCC)OCC | 18.6% [at 78.9 µM] (inactive) |  |
| CCCCC(CC)COC(=O)CCCCC(=O)OCc1ccccc1 (centres undefined) | 1.76% (inactive) |  |
| NC(=S)NC(N)=S | 3.03% (inactive) |  |
| CC(=O)c1ccc(C(C)=O)cc1 | -2.48% [at 78.9 µM] (inactive) |  |
| C=CC(=O)Nc1cc2c(Nc3ccc(F)c(Cl)c3)ncnc2cc1OCCCN1CCOCC1 |  | 3.01 µM (active) |
| CCN(CC)c1ccc2c(-c3ccc(S(=O)(=O)O)cc3S(=O)(=O)[O-])c3ccc(=[N+](CC)CC)cc-3oc2c1 | 1.93% [at 78.9 µM] (inactive) |  |
| CC(C)(C)CC(C)(C)c1ccc(Nc2ccc(C(C)(C)CC(C)(C)C)cc2)cc1 | -25.8% [at 7.04 µM] (inactive) |  |
| ClCCl | -18.9% (inactive) |  |
| CC(CO)Oc1ccccc1 (centres undefined) | 0.146% [at 78.9 µM] (inactive) |  |
| O=C(O)c1cccc(C(F)(F)F)c1 | 15.5% (inactive) |  |
| Nc1ccc(C(=O)O)c(O)c1 | 12.8% (inactive) |  |
| C[C@H]1NCc2cc(-c3ccc4c(=O)c(C(=O)O)cn(C5CC5)c4c3OC(F)F)ccc21 | -12.9% (inactive) |  |
| O=C(O)c1cc(=O)c2ccccc2o1 | -14% (inactive) |  |
